Each structure is given as a SMILES string. About 5,700 (2.6%) of roughly 220,000 compounds were called active. About 18% were inconclusive and are not listed. This excerpt belongs to a sample that is enriched for actives. Values without a mark were called inactive. The call rests on the fitted dose curve; in most records, active means well fitted inhibition curve with a large enough effect; inconclusive means small, poorly fitted or top-dose-only effect; inactive means no such curve, though single readings can be large or run the other way.
Potency means the concentration at half of the fitted maximal effect.

Chain of Lysine-specific demethylase 5B (Homo sapiens) (Q9UGL1 whole entry, looked up): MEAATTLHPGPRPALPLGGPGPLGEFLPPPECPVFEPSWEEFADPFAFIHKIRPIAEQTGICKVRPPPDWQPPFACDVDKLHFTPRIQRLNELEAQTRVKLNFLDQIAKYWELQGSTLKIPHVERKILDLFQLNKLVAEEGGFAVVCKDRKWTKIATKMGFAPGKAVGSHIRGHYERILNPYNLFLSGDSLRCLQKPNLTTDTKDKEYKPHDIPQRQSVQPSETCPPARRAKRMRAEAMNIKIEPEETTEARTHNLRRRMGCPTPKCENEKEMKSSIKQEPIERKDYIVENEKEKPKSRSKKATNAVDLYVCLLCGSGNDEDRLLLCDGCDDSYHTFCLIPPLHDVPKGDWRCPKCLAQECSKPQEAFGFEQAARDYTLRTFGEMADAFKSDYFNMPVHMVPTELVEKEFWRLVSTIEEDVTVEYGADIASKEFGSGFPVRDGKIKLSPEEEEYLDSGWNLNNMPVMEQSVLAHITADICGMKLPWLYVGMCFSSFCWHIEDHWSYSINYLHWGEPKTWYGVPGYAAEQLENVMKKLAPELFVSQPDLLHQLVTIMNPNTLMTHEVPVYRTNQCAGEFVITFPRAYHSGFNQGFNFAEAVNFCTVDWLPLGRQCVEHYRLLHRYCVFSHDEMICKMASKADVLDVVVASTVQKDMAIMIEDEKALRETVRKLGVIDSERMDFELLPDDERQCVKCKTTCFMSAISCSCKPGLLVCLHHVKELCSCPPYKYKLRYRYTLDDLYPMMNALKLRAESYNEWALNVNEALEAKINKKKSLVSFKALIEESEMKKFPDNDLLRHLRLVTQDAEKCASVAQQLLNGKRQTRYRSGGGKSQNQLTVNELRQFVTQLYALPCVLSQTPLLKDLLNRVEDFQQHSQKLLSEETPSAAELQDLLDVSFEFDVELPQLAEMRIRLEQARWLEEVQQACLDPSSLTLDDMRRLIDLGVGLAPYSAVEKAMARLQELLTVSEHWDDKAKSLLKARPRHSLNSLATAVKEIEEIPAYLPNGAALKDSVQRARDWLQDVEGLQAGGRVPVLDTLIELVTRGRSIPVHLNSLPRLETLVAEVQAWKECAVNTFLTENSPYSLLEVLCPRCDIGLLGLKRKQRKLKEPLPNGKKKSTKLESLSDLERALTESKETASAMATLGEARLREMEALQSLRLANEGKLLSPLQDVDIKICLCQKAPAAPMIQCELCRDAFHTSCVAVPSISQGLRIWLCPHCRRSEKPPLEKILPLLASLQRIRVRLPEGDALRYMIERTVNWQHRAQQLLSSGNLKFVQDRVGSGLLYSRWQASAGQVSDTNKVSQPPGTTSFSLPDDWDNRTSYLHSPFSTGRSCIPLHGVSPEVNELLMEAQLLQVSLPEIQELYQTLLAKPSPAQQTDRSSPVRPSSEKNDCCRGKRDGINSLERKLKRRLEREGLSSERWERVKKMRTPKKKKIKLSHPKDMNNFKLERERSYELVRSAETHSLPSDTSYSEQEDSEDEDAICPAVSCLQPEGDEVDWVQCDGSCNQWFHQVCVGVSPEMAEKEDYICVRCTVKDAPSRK

For this assay, the target named is Lysine-specific demethylase 5B (Homo sapiens) (UniProt Q9UGL1). Briefly: Primary screen for KDM5B Histone Demethylases FDH-coupled qHTS. Further: nearly all actives have a fitted effect of over 70% in size. On activity change, negative = inhibition: 0% is about no effect. The settings on record: FDH-coupled NADH fluorescence (FDH is formaldehyde dehydrogenase); series mostly up to 57.7 µM; activity change, negative = inhibition: at the top concentration. Put shortly:
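Here, H3K4me3 peptide (12.5 µM in substrate mix) is demethylated by KDM5BΔAP, 200 nM final, after 10 min compound exposure. Formaldehyde product is coupled through FDH (0.25 U/mL in mix) to NADH fluorescence; 30-min ΔRFU feeds dose-response curves.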
In general terms: Quantitative high-throughput screening tests each substance at several concentrations.
For the molecule `CN(C)C(=O)CN1C(=O)c2ccccc2C1c1cn(C)c2ccccc12` (stereo not drawn), the “activity change, negative = inhibition” value is 4.47%.

On to `COc1ccccc1CN1CC[C@@H](CO)N(C)c2ncccc2C1`, for which the Potency is 31.6 µM (active). As for `Cc1ccccc1CN1Cc2nc(NCc3ccncc3)ccc2OCC1=O`, the Potency is 35.5 µM (active). For the molecule `CCc1nc2nccc(-c3ccco3)n2n1`, the Potency was 28.2 µM (active).

For `Cc1ccc(Nc2cc(C)nc3c(C)c(C)cc([N+](=O)[O-])c23)c(C)c1`, the “activity change, negative = inhibition” value is -12.7%.

Turning to `OCc1cccc(-c2cc(C3=CCOCC3)c3cncn3c2)c1`, the Potency was 31.6 µM (active). Consider `Cn1c(SCc2ccc(F)cc2)nnc1-c1ccncc1`, for which the “activity change, negative = inhibition” value is 17.7%.

In the case of `CC(C)Cn1cncc1CNC(=O)c1ccc2nc(-c3ccc(F)cc3)cn2c1`, the Potency is 25.1 µM (active). For the molecule `COc1cc(CNC(=O)Cc2ccc(OC)c(OC)c2)ccn1`, the “activity change, negative = inhibition” value is 14.5%. Regarding `Cc1ccc(-c2nc3ccc(C(=O)N4CCC(CC(=O)N5CCCCCC5)CC4)cc3o2)cc1`, the “activity change, negative = inhibition” value was 3.43%. Consider `COc1ccc(NC(=O)CCCC2CCCCC2)c(OC)c1`, for which the “activity change, negative = inhibition” value is -4.56%.

On to `CCOC(=O)CN1C(=O)C2(CC(=O)Nc3[nH]ncc32)c2ccccc21` (stereo not drawn), for which the “activity change, negative = inhibition” value is 5%. Same read-out and setting: with `Fc1ccccc1CN1CCNc2cc(Nc3cccnc3)ncc2C1` the figure was -4.83% [at 86.2 µM]. Take `Cc1cnc(CCNC(=O)c2ccco2)n1C1CCC1`: the “activity change, negative = inhibition” value was -24%.

Regarding `C#Cc1cccc(NS(=O)(=O)c2ccc(OC)c3ncccc23)c1`, the “activity change, negative = inhibition” value is -10.4%.

For the molecule `COC(=O)[C@@H]1Cc2c([nH]c3ccccc23)[C@H]2C[C@H](NCCNC(C)=O)C[C@@H](c3ccc(C)cc3)N21`, the Potency was 17.8 µM (active). As to `CC1(C)CC(=O)C2=C(C1)OC(N)=C(C#N)C2c1ccc(C(F)(F)F)cc1` (stereo not drawn), the “activity change, negative = inhibition” value is 19.7%.

For the molecule `CSc1ccc(CNC(=O)c2cc3c(s2)CCCC3)cc1`, the “activity change, negative = inhibition” value was -23.3%. For the molecule `O=C(Nc1cccc(Cl)c1)[C@@H]1C[C@H](c2ccc(F)cc2)N([S+](=O)([O-])C2CC2)C1`, the “activity change, negative = inhibition” value is -4.57% [at 86.2 µM]. For `CN(CCc1ccccn1)C(=O)c1ccc(OC2CCN(CCc3ccccc3)CC2)cc1`, the “activity change, negative = inhibition” value is -6.05%. The same measure, in the same setting: then `COCCNC(=O)[C@@H]1C[C@@H](O)CN1C1CCN(C(=O)CCc2ccccc2)CC1`, with -11.6%; and `COc1ccccc1C1=NS(=O)(=O)N(C)C(C(=O)N2CCN(Cc3ccccc3)CC2)=C1`, with -13.6%.

As for `CC(C)Cc1nc2cccnc2n1C1CCN(S(=O)(=O)c2ccc(Cl)s2)CC1`, the “activity change, negative = inhibition” value is 5.36%.

On to `Cn1cccc1CN1CCn2c(nn(-c3cccc(Cl)c3)c2=O)C1`, for which the Potency was 63.1 µM (active). For the molecule `O=C(NCCCN1CCCC1)c1cccnc1`, the “activity change, negative = inhibition” value is 3.9%. In the case of `Cc1c(-c2ccc(Cl)cc2)nc2ccccc2c1C(=O)NC1CCCCCCC1`, the “activity change, negative = inhibition” value was -6.4%. In the case of `COc1cc(C(=O)N2CCC(c3ccncc3)CC2)cc(OC)c1OC`, the “activity change, negative = inhibition” value is -2.26%. Consider `COc1cccc(S(=O)(=O)NCc2ccc(C(=O)NCc3ccccn3)cc2)c1`, for which the “activity change, negative = inhibition” value was -7.31%. With `CCOC(=O)C(NC(=O)/C=C/c1c(Cl)cccc1Cl)C(=O)OCC`, the “activity change, negative = inhibition” value is 25.9%.

As to `CN(C)C(=O)c1cc(-c2cccc(C(F)(F)F)c2)c2nncn2n1`, the Potency is 100 µM (active). Take `O=C(CCNc1c(-c2ccccc2)nc2cnccn12)N1CCC(N2CCCCC2)CC1`: the Potency is 28.2 µM (active). For the molecule `Oc1ccc(-c2nc3ccc(Cl)cn3c2Nc2ccc3c(c2)OCO3)cc1`, the “activity change, negative = inhibition” value was 61.4%. With `CCc1ccccc1NC(=O)c1cc(C)nc2ccccc12`, the “activity change, negative = inhibition” value was 3.59%.

For `Cc1ccc2nc(COc3ccc(NC(=O)COc4ccccc4F)cc3)cc(=O)n2c1`, the “activity change, negative = inhibition” value is -1.56%. On to `COc1cccc(-c2ccc(F)c(C(N)=O)c2)c1OC`, for which the “activity change, negative = inhibition” value was -22.1%. For the molecule `CCCc1nc(SCC(=O)N2CCCC2)c2c(=O)n(C)c(=O)n(C)c2n1`, the “activity change, negative = inhibition” value was 37.7%. Turning to `Cc1cccc(CN2CCc3nc(C(=O)Nc4ccc(Cl)cc4)oc3CC2)c1`, the Potency was 31.6 µM (active). Consider `Cc1ccc(OCc2nc(C3CCN(C(=O)CCc4nc5ccc(Cl)cc5[nH]4)CC3)no2)cc1`, for which the “activity change, negative = inhibition” value is -15.8%.

With `COc1ccc(C(=O)OCC(=O)NCCCc2ccccc2)cc1OC`, the “activity change, negative = inhibition” value was 31.7%. As for `COc1cccc(-c2nc(COc3ccccc3C#N)cs2)c1`, the “activity change, negative = inhibition” value is -29%. `Cc1nc(N(C)C)ncc1C(=O)N[C@@H]1CCOC[C@H]1Oc1ccccn1`: the Potency was 25.1 µM (active).

In the case of `Oc1ccc(-c2nc(-c3ccccc3F)cs2)cc1`, the “activity change, negative = inhibition” value was -17.7%. On the same count and under the same terms, then `CC(C)NC(=O)C1(CCO)CC12CCOCC2` (stereo not drawn), with -10.3%; and `CC(C)c1nc(CNC(=O)c2ccc(N(C)C)nc2)no1`, with -12.7%; and `N#CCc1ccc(OCC(O)Cn2cnc3ccc(Cl)cc3c2=O)cc1` (stereo not drawn), with 4.38%.

Consider `Cc1ccc(S(=O)(=O)N2CC(C)N(S(C)(=O)=O)C2)cc1` (stereo not drawn), for which the “activity change, negative = inhibition” value was 29.2%. Consider `C=CCNC(=O)Nc1cc(NC(=O)Nc2ccccc2)ccc1C`, for which the “activity change, negative = inhibition” value was -9.95%. As to `O=C(Cc1ccc(F)cc1)N1CCCC(c2nn(-c3ccc(Cl)cc3)c(=O)[nH]2)C1` (stereo not drawn), the “activity change, negative = inhibition” value is -5.65%. Same read-out and setting: then `Cc1ccc(C)c(-c2cc3c(=O)n(CCNC(=O)c4ccncc4)ccn3n2)c1`, with -19%; and `Cc1ccc(-c2noc(Cn3cnc(C#N)n3)n2)cc1`, with 7.52%; and `Cc1ccc(CNC(=O)c2c(O)nc3c(C)cccn3c2=O)cc1`, with -21.7%. The same measure, in the same setting: with `CCC1(C)Cc2nc3sc4c(=O)n(CC(=O)NCc5ccco5)cnc4c3cc2CO1` (stereo not drawn) the figure was -10%. For the molecule `N#CC1=C(N)Oc2n[nH]c(-c3ccc4c(c3)OCO4)c2C1c1cccc(O)c1` (stereo not drawn), the “activity change, negative = inhibition” value was -29.3%. Consider `Cc1ccc(C(=O)C(C)OC(=O)Cc2n[nH]c(=O)c3ccccc23)cc1C` (stereo not drawn), for which the “activity change, negative = inhibition” value was 15.4%. On to `O=C(O)c1ccc2oc(-c3cccc(Cl)c3)nc2c1`, for which the “activity change, negative = inhibition” value is -15.7%. As to `COc1cc(NC(=O)c2cc3c(N4CCSCC4)nc(C)cn3n2)cc(OC)c1`, the Potency was 31.6 µM (active). On to `COc1ccccc1-c1cc(C(=O)N(C)C)nc2c1cnn2C`, for which the Potency was 89.1 µM (active). As to `CC(C)CCN(CC(=O)NC(N)=O)C1CC1`, the “activity change, negative = inhibition” value was 0.707%. Same read-out and setting: then `CCCC(=O)Nc1ccc(-c2csc(NC)n2)cc1`, with -0.547%. Take `Cc1noc(-c2ccc(OC3CN(C(=O)c4ccco4)C3)cc2)n1`: the “activity change, negative = inhibition” value is -1.11%. Regarding `Cc1c(Cl)cccc1NC(=S)NCCSc1ccc(Cl)cc1`, the “activity change, negative = inhibition” value is -3.71%. Turning to `COc1ccc(OC)c(S(=O)(=O)N2CCCC(C(=O)NCCc3ccccc3)C2)c1` (stereo not drawn), the “activity change, negative = inhibition” value was 26.3%. Take `CCCn1nc(C(=O)NCc2ccc(OC)cc2)c2ccccc2c1=O`: the “activity change, negative = inhibition” value is 7.93%. In the case of `CCCCN1C(=O)NC(c2ccc(OC)cc2)C2=C1COC2=O` (stereo not drawn), the “activity change, negative = inhibition” value is 1.95%. Take `CC(=O)c1ccc(NC(=O)N2CCc3c(nc(-c4ccc(F)cc4)[nH]c3=O)C2)cc1`: the Potency is 25.1 µM (active).

Consider `Cc1cc(NC(=O)CSc2nc(=O)cc(N)n2-c2ccc(F)cc2)no1`, for which the “activity change, negative = inhibition” value was 7.62%.

Turning to `CC(C)N1C(=O)C2(CCCC2)C1C(=O)Nc1ccc2c(c1)N(C)CCC2` (stereo not drawn), the Potency is 31.6 µM (active). Regarding `CCn1c2c(c(=O)n1Cc1ccccc1)CCN(C(=O)Cc1ccc3c(c1)OCO3)C2`, the “activity change, negative = inhibition” value was -3.03% [at 86.2 µM].

The record behind these values is PubChem BioAssay AID1347165 (National Center for Advancing Translational Sciences (NCATS), 2019).
